# Laboratory results: the supplement of paper PMC6555819
# How the values were obtained:
# Test in all cases: PBM binding z-score (relative to random genomic background probes); higher = stronger binding; sequences stand for … in GC…GCGATTGACAGCGTAGAATGAAGG
# [1] = test system: FXR:RXRa (NR concentration 270 nM, RXRa partner concentration 90 nM)
# Summary of the method: (§1)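 Scanned fluorescence from custom Agilent 4×180K protein-binding microarrays was regression-normalized. Binding z-scores use random background probes as reference. Ligand-free nuclear receptor dimers were incubated on the arrays for 1 h and detected with antibodies against each partner (one per run).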
# [2] = test system: LXRa:RXRa (NR concentration 270 nM, RXRa partner concentration 90 nM)
# Summary of the method: as §1
# [3] = test system: LXRa homodimer (NR concentration 270 nM)
# Summary of the method: as §1
# [4] = test system: LXRb:RXRa (NR concentration 270 nM, RXRa partner concentration 90 nM)
# Summary of the method: as §1
# [5] = test system: LXRb homodimer (NR concentration 270 nM)
# Summary of the method: as §1
# [6] = test system: PPARa:RXRa (NR concentration 270 nM, RXRa partner concentration 90 nM)
# Summary of the method: as §1
# [7] = test system: PPARg:RXRa (NR concentration 180 nM, RXRa partner concentration 90 nM)
# Summary of the method: as §1
# [8] = test system: PPARg:RXRa 270nM:90nM, anti-RXR (NR concentration 270 nM, RXRa partner concentration 90 nM)
# Summary of the method: as §1
# [9] = test system: PPARg:RXRa 30nM:10nM, anti-RXR (NR concentration 30 nM, RXRa partner concentration 10 nM)
# Summary of the method: as §1
# [10] = test system: PPARg:RXRa 90nM:30nM, anti-RXR (NR concentration 90 nM, RXRa partner concentration 30 nM)
# Summary of the method: as §1
sequence,measurement,setting,value
ATATGTAGGTTATCGGGTCCTTCAGTTTGCGCAT,PBM binding z-score,[1],0.663
same,PBM binding z-score,[2],0.859
same,PBM binding z-score,[3],0.528
same,PBM binding z-score,[4],0.856
same,PBM binding z-score,[5],0.389
same,PBM binding z-score,[6],3.24
same,PBM binding z-score,[7],5.01
same,PBM binding z-score,[8],4.43
same,PBM binding z-score,[9],1.77
same,PBM binding z-score,[10],3.45
TCTATTAGTTGAAGGACAACCGACGAGTCCGTTT,PBM binding z-score,[1],0.875
same,PBM binding z-score,[2],0.862
same,PBM binding z-score,[3],0.762
same,PBM binding z-score,[4],0.67
same,PBM binding z-score,[5],0.653
same,PBM binding z-score,[6],0.754
same,PBM binding z-score,[7],0.353
same,PBM binding z-score,[8],2.04
same,PBM binding z-score,[9],4.25
same,PBM binding z-score,[10],3.08
TATACAGGGTCAAAGGCAAGAGTACGAATGTCGA,PBM binding z-score,[1],6.51
same,PBM binding z-score,[2],6.12
same,PBM binding z-score,[3],2.15
same,PBM binding z-score,[4],4.62
same,PBM binding z-score,[5],2.67
same,PBM binding z-score,[6],5.97
same,PBM binding z-score,[7],7.76
same,PBM binding z-score,[8],6.96
same,PBM binding z-score,[9],4.69
same,PBM binding z-score,[10],6.75
TGTCAAAGTACAAAGGTAACGTAAGTATCCACAC,PBM binding z-score,[1],0.237
same,PBM binding z-score,[2],0.465
same,PBM binding z-score,[3],-0.185
same,PBM binding z-score,[4],0.542
same,PBM binding z-score,[5],-0.294
same,PBM binding z-score,[6],1.67
same,PBM binding z-score,[7],3.64
same,PBM binding z-score,[8],4.32
same,PBM binding z-score,[9],1.97
same,PBM binding z-score,[10],3.96
CCGAGTTGGTTATGGGGCATTCAGGCAACGGTGA,PBM binding z-score,[1],0.0617
same,PBM binding z-score,[2],0.0147
same,PBM binding z-score,[3],-0.147
same,PBM binding z-score,[4],0.0515
same,PBM binding z-score,[5],-0.451
same,PBM binding z-score,[6],0.287
same,PBM binding z-score,[7],0.0793
same,PBM binding z-score,[8],0.583
same,PBM binding z-score,[9],-0.717
same,PBM binding z-score,[10],0.0357
TCTTGTAGATCAAAGGTTAAGAGAGCCGAAGCCT,PBM binding z-score,[1],1.58
same,PBM binding z-score,[2],1.77
same,PBM binding z-score,[3],0.0362
same,PBM binding z-score,[4],1.91
same,PBM binding z-score,[5],-0.272
same,PBM binding z-score,[6],4.75
same,PBM binding z-score,[7],8.74
same,PBM binding z-score,[8],8.28
same,PBM binding z-score,[9],8.05
same,PBM binding z-score,[10],8.92
TCGAGTAGGTTAGGGGCATTAAGAATGGCGTCGA,PBM binding z-score,[1],0.466
same,PBM binding z-score,[2],0.479
same,PBM binding z-score,[3],-0.184
same,PBM binding z-score,[4],0.739
same,PBM binding z-score,[5],-0.27
same,PBM binding z-score,[6],1.34
same,PBM binding z-score,[7],1.07
same,PBM binding z-score,[8],2.13
same,PBM binding z-score,[9],1.32
same,PBM binding z-score,[10],1.98
TCTAGCAGGCCAGAGGGACACTCAAGAGGTACGG,PBM binding z-score,[1],-0.341
same,PBM binding z-score,[2],-0.607
same,PBM binding z-score,[3],-1.2
same,PBM binding z-score,[4],-0.951
same,PBM binding z-score,[5],-1.48
same,PBM binding z-score,[6],-0.201
same,PBM binding z-score,[7],0.823
same,PBM binding z-score,[8],1.13
same,PBM binding z-score,[9],1.39
same,PBM binding z-score,[10],1.15
CCTTACGGGTCACTCCAGGTTATAGCGTCGGAGT,PBM binding z-score,[1],5.26
same,PBM binding z-score,[2],7.75
same,PBM binding z-score,[3],1.89
same,PBM binding z-score,[4],5.52
same,PBM binding z-score,[5],0.0674
same,PBM binding z-score,[6],4.65
same,PBM binding z-score,[7],3.13
same,PBM binding z-score,[8],3.94
same,PBM binding z-score,[9],1.17
same,PBM binding z-score,[10],2.7
GCAGACAGGTGACACGCAGGTAACTCAGGGTGGC,PBM binding z-score,[1],-0.0725
same,PBM binding z-score,[2],-0.255
same,PBM binding z-score,[3],-0.585
same,PBM binding z-score,[4],-0.69
same,PBM binding z-score,[5],-1.06
same,PBM binding z-score,[6],0.614
same,PBM binding z-score,[7],0.69
same,PBM binding z-score,[8],-0.241
same,PBM binding z-score,[9],-0.412
same,PBM binding z-score,[10],-0.395
CTGACTGGGGCAGAAAGGTTACCATACCATCCGG,PBM binding z-score,[1],0.933
same,PBM binding z-score,[2],1.01
same,PBM binding z-score,[3],0.207
same,PBM binding z-score,[4],1.5
same,PBM binding z-score,[5],-0.293
same,PBM binding z-score,[6],2.65
same,PBM binding z-score,[7],2.32
same,PBM binding z-score,[8],3
same,PBM binding z-score,[9],1.18
same,PBM binding z-score,[10],2.35
CCTCGGAGGACAGAAGGTCAGAGCTGTCCGCTTT,PBM binding z-score,[1],1.38
same,PBM binding z-score,[2],1.63
same,PBM binding z-score,[3],-0.0944
same,PBM binding z-score,[4],1.03
same,PBM binding z-score,[5],-0.587
same,PBM binding z-score,[6],1.84
same,PBM binding z-score,[7],-0.203
same,PBM binding z-score,[8],0.708
same,PBM binding z-score,[9],-0.69
same,PBM binding z-score,[10],-0.00592
CCGACTGGGGCGGAAAGGTTACCATACCATCCGG,PBM binding z-score,[1],0.516
same,PBM binding z-score,[2],0.85
same,PBM binding z-score,[3],0.0346
same,PBM binding z-score,[4],1.23
same,PBM binding z-score,[5],-0.589
same,PBM binding z-score,[6],2.08
same,PBM binding z-score,[7],1.41
same,PBM binding z-score,[8],2.7
same,PBM binding z-score,[9],0.707
same,PBM binding z-score,[10],1.99
ATATGTCGGTTAAGGGTCATTCAGGTTGGTTCGC,PBM binding z-score,[1],4.54
same,PBM binding z-score,[2],4.44
same,PBM binding z-score,[3],3.12
same,PBM binding z-score,[4],4.03
same,PBM binding z-score,[5],1.48
same,PBM binding z-score,[6],5.44
same,PBM binding z-score,[7],8.83
same,PBM binding z-score,[8],8.47
same,PBM binding z-score,[9],7.13
same,PBM binding z-score,[10],9.33
CGTCCAAGGTCAGAGAGCTCAGTGAATGCCGAGT,PBM binding z-score,[1],4.73
same,PBM binding z-score,[2],2.83
same,PBM binding z-score,[3],-0.139
same,PBM binding z-score,[4],1.84
same,PBM binding z-score,[5],-0.554
same,PBM binding z-score,[6],3.92
same,PBM binding z-score,[7],1.95
same,PBM binding z-score,[8],2.52
same,PBM binding z-score,[9],0.0748
same,PBM binding z-score,[10],1.43
AGTCAAAGTTCACTTGGTAACGTAAGATTCAGCT,PBM binding z-score,[1],4.85
same,PBM binding z-score,[2],5.05
same,PBM binding z-score,[3],3.34
same,PBM binding z-score,[4],3.4
same,PBM binding z-score,[5],1.63
same,PBM binding z-score,[6],3.85
same,PBM binding z-score,[7],5.08
same,PBM binding z-score,[8],5.79
same,PBM binding z-score,[9],2.52
same,PBM binding z-score,[10],4.52
TCATATAGGTAAATGCTAGGTGAAAGGCCGATCT,PBM binding z-score,[1],0.626
same,PBM binding z-score,[2],1.07
same,PBM binding z-score,[3],0.239
same,PBM binding z-score,[4],0.994
same,PBM binding z-score,[5],0.0512
same,PBM binding z-score,[6],1.93
same,PBM binding z-score,[7],1.81
same,PBM binding z-score,[8],3.17
same,PBM binding z-score,[9],3.62
same,PBM binding z-score,[10],3.95
CGAACTAGGTCATCCAGGACGGTGAATACATTGA,PBM binding z-score,[1],4.05
same,PBM binding z-score,[2],2.29
same,PBM binding z-score,[3],0.0785
same,PBM binding z-score,[4],1.64
same,PBM binding z-score,[5],-0.427
same,PBM binding z-score,[6],4.85
same,PBM binding z-score,[7],7.27
same,PBM binding z-score,[8],6.3
same,PBM binding z-score,[9],3.61
same,PBM binding z-score,[10],5.41
TAGCCTAGGTCATTGGGCCAGTACAGTACGCATC,PBM binding z-score,[1],4.4
same,PBM binding z-score,[2],3.61
same,PBM binding z-score,[3],1.04
same,PBM binding z-score,[4],2.35
same,PBM binding z-score,[5],0.354
same,PBM binding z-score,[6],3.83
same,PBM binding z-score,[7],3.38
same,PBM binding z-score,[8],3.78
same,PBM binding z-score,[9],0.72
same,PBM binding z-score,[10],2.63
CAATCTAGGTCAAGGTCAAAGTCGGTTTGTGCCA,PBM binding z-score,[1],6.74
same,PBM binding z-score,[2],5.74
same,PBM binding z-score,[3],4.27
same,PBM binding z-score,[4],4.52
same,PBM binding z-score,[5],1.81
same,PBM binding z-score,[6],6.18
same,PBM binding z-score,[7],9.73
same,PBM binding z-score,[8],8.06
same,PBM binding z-score,[9],6.64
same,PBM binding z-score,[10],8.19
CGTCAAAGTTAAACTAAGGTAACGTAAAGCACGC,PBM binding z-score,[1],0.945
same,PBM binding z-score,[2],1.15
same,PBM binding z-score,[3],0.57
same,PBM binding z-score,[4],0.346
same,PBM binding z-score,[5],0.169
same,PBM binding z-score,[6],0.868
same,PBM binding z-score,[7],0.628
same,PBM binding z-score,[8],0.688
same,PBM binding z-score,[9],0.0889
same,PBM binding z-score,[10],0.292
CCATACGGGTCACTGACAGGTTATAGCATTTGGA,PBM binding z-score,[1],4.49
same,PBM binding z-score,[2],4.04
same,PBM binding z-score,[3],0.394
same,PBM binding z-score,[4],3.31
same,PBM binding z-score,[5],0.0673
same,PBM binding z-score,[6],4.83
same,PBM binding z-score,[7],3.92
same,PBM binding z-score,[8],3.76
same,PBM binding z-score,[9],1.43
same,PBM binding z-score,[10],2.41
ATCGAAAGGTCGAATGTGAGTATACCCACCCGAA,PBM binding z-score,[1],4.89
same,PBM binding z-score,[2],4.01
same,PBM binding z-score,[3],0.69
same,PBM binding z-score,[4],3.19
same,PBM binding z-score,[5],1.37
same,PBM binding z-score,[6],4.5
same,PBM binding z-score,[7],2.9
same,PBM binding z-score,[8],3.02
same,PBM binding z-score,[9],1.25
same,PBM binding z-score,[10],1.97
TTACCAAGGAGAAAGGTCGTTGATGCACGCCTTG,PBM binding z-score,[1],1.02
same,PBM binding z-score,[2],1.35
same,PBM binding z-score,[3],0.0075
same,PBM binding z-score,[4],1.32
same,PBM binding z-score,[5],-0.338
same,PBM binding z-score,[6],2.37
same,PBM binding z-score,[7],2.36
same,PBM binding z-score,[8],4.03
same,PBM binding z-score,[9],2.56
same,PBM binding z-score,[10],3.74
